From PubChem BioAssay AID1508600 (Functional Genomics Laboratory (NCATS/FGL), 2020)
The campaign covered roughly 53,000 sequences. About 3,700 (7%) were called active. The entries come from a sample that favours actives as a whole. Unmarked numbers belong to inactive results.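 Rule for the calls: active = gene knockdowns whose robust z-score for IL-1 alpha signal is at least 2 or at most -2, so actives lie on both sides; inactive = the rest.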

Experiment: Components of the Cytosolic LPS Sensing Pathway: Gene Identification via Genome-wide siRNA Screen;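 note: robust z of the log signal after scaling to non-targeting control siRNA wells of the plate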
Conditions: RAW264.7 macrophages, IL-1a HTRF, actives lie on both sides, screened at 100 nM (by protocol), cells primed 5 h with Pam3CSK4 first
Procedure, shortened: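 RAW264.7 mouse macrophages reverse-transfected with single siRNAs (100 nM final) for 48h, primed with Pam3CSK4 for 5 hours, then transfected with LipidA for 24 hour. Supernatant IL-1a read by HTRF; values normalized to negative-control median, log-transformed robust z-scores.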

Sequence | z-score
GGUGGAAGACUUCAGUGAATT against Clgn | 0.384
GGAGCACUUUGUAUGGAACTT against Ube2q2 | 2.97 (active)
GGGUCCAAUAAACAUGUCUTT against B3galt4 | 0.234
GGACAUGAAAGUUGACCUGTT against Mrps31 | 0.465
GGGAAGUUGUCUGACUAUUTT against Cyc1 | 0.225
GCCUUUGGAAGUUCAGAACTT against Rnf216 | -1.07
CGUUUUGUACAGAUAUACUTT against Fam3b | -0.571
GGGAGUUAUAUAAAUGCAUTT against Taf7l | -1.13
GGAUAUCGUUGUUUCUGAGTT against Lmbr1 | -1
CCAGUAGCACGUGUUAUUUTT against Rbmy | 0.0944
GGAGGAAGACAUUGUGUGUTT against Tnfrsf11b | -0.309
CGCAUACAUCAGGUCACUATT against Katnb1 | -0.74
GGACUAUUUCCUUUGUGGGTT against Olfr31 | -1.59
CGAGUAUCCCGUCAAGUUGTT against 6820408C15Rik | -0.699
GGACAUAUUGGAUGGUGAUTT against Usp2 | -0.847
GGACACAGAAUGUUCUUGGTT against Rps3 | 0.029
GGUAGACCAGCUUAAGAAGTT against Gngt1 | -0.0811
GGGCUGAAGUGAAAACAGCTT against Mmp8 | -0.523
GCACUUAGACUAUUCCAGGTT against Tph2 | -0.118
GGAAGUCUGUCCAAAGCAUTT against Olfr190 | 0.248
GAAAAGUGCACCAUCAGCCTT against Ly6g5b | -2.27 (active)
GGAGAUCGAAAAGAAUUUCTT against Mx2 | 1.17

Sequence | z-score
GGAGACAGAUGAAUGAACCTT against Tifab | 0.0548
GGUUCUUGGUGAUGAUGAGTT against Pds5a | -2.6 (active)
GGAGUUUACAGAAAUUAUCTT against Pecam1 | 0.214
GGAACUUAGAAGUUUACAATT against Caml | -0.0418
GGAUGAGCAAGAAAUCCCUTT against Ccdc137 | -0.873
GGAUGUAAAAUGCAGUUUATT against Tmsb4x | 0.855
CGAACGGAAAAAUGGAAGUTT against Mrtfb | 0.784
GCCCAAACUCAAGCAAGUCTT against Trpm3 | 2.37 (active)
GGGAACAUGUUUUACUCUUTT against Zfp521 | 1.63
GCAUUUUUCGUUAGGAAAATT against Esco2 | 3.13 (active)
GGAUCAAGACAAAAAACUUTT against Arhgap17 | -0.17
GGUUAUGGUUUUGUUGACUTT against Rbms1 | -0.606
GCGUAUAGUUUCGAGAAAUTT against Mettl8 | 0.46
GGUGUCUGACUUUAAGAAGTT against Foxred1 | -0.247
CGAUACCCAACUGUUGAAATT against Ap5m1 | 1.12
GGAGUCUCCAAUGAAAUGUTT against Kcnma1 | -0.464
CCCACUUGCUGAAAAUUGUTT against Ankib1 | -0.338
GGAUAUAACUGCUAUGGUUTT against Rhebl1 | -0.241
CGAAUUGAAUUCUACGAACTT against Pmm2 | 0.252
GAUUGGCUUCAAUCUAGUCTT against Olfr713 | 0.701
GCUUUUGCUACAAGUGUAUTT against Cop1 | -0.593
GGGAACCUUACUGUGUUAUTT against Gpr85 | 0.477

Sequence | z-score
GGCGGACGUGAAGAACUUGTT against Letmd1 | 1.28
GGUUCUGAUAUACGUGUUUTT against Rraga | 0.057
GGUUUUGAAAAAGCAUCAATT against Myoz2 | -0.365
CCUCAAACCAUCAACAACCTT against Six3 | -2.04 (active)
GGCCUCCUAACAAUUCAGCTT against Foxp1 | 0.0693
GGUCUCCAUAAGUGUCAGCTT against Cntfr | -0.407
GGUAAAAUCACGCAGUAAATT against Ppp1r3a | -0.56
GGAAACUGAGCUUAAGAUUTT against Cald1 | 1.2
GGGUUCAGGAGAACUAACUTT against Tmem40 | -1.92
GGACGAGCUGUAUUUGAAUTT against Gsk3a | -0.663
GGCACACAAACAAUUGGUATT against Rrp36 | -0.318
GCCAGAUCUGUUAACCGCCTT against Gzmk | 2.15 (active)
GCGUGAGAGAUACCGCCAUTT against Gnai2 | -0.847
GCGCGACAAAUCGUAGGCUTT against Mamstr | -2.13 (active)
GGUGGUUUUCAUGUUUCCCTT against Olfr574 | -1.48
GUUGGUUUGUUGACCUCUUTT against Arap2 | 0.1
GGGUUUCAUUAAAUUUCCUTT against Cyp2g1 | -2.06 (active)
GGAUGCCCUUGUCACAAAGTT against Fbl | 0.154
GGUGCAUGCACUGAAGAAGTT against Mpv17 | 1.39
GGGACUUUAAAAAAGACUCTT against Olfr1366 | 2.1 (active)
GCCGAGAGAGCCAAUACAATT against Tbc1d16 | 0.248
GGACAUGUCCGAAUACUACTT against Pdss1 | 2.34 (active)

Sequence | z-score
GGUUCUCUACAAAGUAAGUTT against Slc35e1 | -0.0459
GGCGAAAACGGUAAAGCCUTT against H1f4 | 0.448
GGUGAUAGUACUGUCAGCCTT against Olfr1225 | -0.517
CCAUGAGUUCAGAUGAUGATT against Ints10 | -1.11
GGUCCAAUUAACCUAUCUUTT against Ppip5k2 | -2.06 (active)
GGUAUUAGCAAUUUUCUGGTT against Olfr619 | -0.681
GGAGCUGUCCAGGUUUAUUTT against Psmd6 | -2.72 (active)
GCAUAGGAGAGACCAACAUTT against Zcchc10 | -2.42 (active)
GCUGUUAGACCUCUUGAUUTT against Olfr1164 | 0.0632
GGUUAAAGGAGCAGUCUAUTT against Dbn1 | 0.636
GCCCAAUAGAAGCUGGAUGTT against Tex29 | -1.99
GGAAGAUGUUAAGAGUUACTT against Slc1a3 | -0.865
GGACUGACUGGAUUUUUCCTT against Adamts12 | -0.102
GGGUCUUCAGUAUUAACACTT against Yae1d1 | 2.62 (active)
GGUUAUCCUCAUUGAUCCGTT against Rpl15 | 0.0822
GGAAUACAGAUUUUUCAGATT against Frmd6 | -1.15
GGUCGUGAUAUUAUUGGGUTT against Ddx47 | 2.91 (active)
GGAUGAGAAUGGUUAUACUTT against Asz1 | 0.328
GGACGUGCUCAAGUUCAUCTT against Ift172 | 0.519
GCAGCUUAAGUUGCCCAAGTT against Aatk | -0.27
UGGUCACCUUUCUCUUAUUTT against Tas2r140 | -0.575
GCACAACUCAGAAGUAAUUTT against Ghr | 0.271

Sequence | z-score
GGUGGUAUCUGUAUUCUAUTT against Olfr1106 | 2.6 (active)
GCACCUCCACAAGAAUGAATT against Six2 | 0.466
GGACAUUUCACAAGUCAAATT against Eloc | 1.81
GCGGAACCUAUAUAGGAAUTT against Zfp74 | -0.292
GGCAAUUCGAAUUUUGGUUTT against Rtraf | 0.891
GUACACUCAAUCACUCUUGTT against Rexo5 | 0.966
GGAAAAUCACUUCAUUCACTT against Ltk | 0.893
GGAGCAGGUUACCAGAAAATT against E130114P18Rik | 0.301
GAGAAUGAGUUCUGCCCAGTT against Lhb | 2.24 (active)
GGUCCUACCUUGAAGCUCCTT against Ado | 0.816
CCUUCUGUAUAGGUUCUGGTT against Slc41a3 | 0.716
GAGUAGGAAUUAGAAUGAUTT against Tmem47 | -0.00808
GCAAUGAGUGCUAGUUUUUTT against Cdc42 | 2.6 (active)
GCAAAGAAGUGUAUGUGUUTT against Olfr273 | 0.0336
GGCACUUUGUGGCAAAUCUTT against Pcdhb1 | 0.742
CCACUACAACAACACUUAUTT against Keg1 | 0.84
GGAAGAUGAUUAUGAAGAUTT against Apc | -0.143
AAACCAUACUUGAAAGAAATT against Olfr943 | -0.36
GGGCGGUUCAAAAGGUCAGTT against Cacnb1 | 2.27 (active)
